Laboratory results taken from the supplement of paper PMC8728848.
This excerpt belongs to a sample that is enriched for the strongest signals.

Columns and labels:
Assay in all cases: glycan array binding signal (z-score within array); higher = stronger binding
Details in all cases: glycan notation: IUPAC condensed, linker removed
[1] = target: Fuc(a1-2)Gal(b1-3)GlcNAc(b1-3)[Gal(b1-4)GlcNAc(b1-6)]Gal(b1-4)Glc
In short: (§1)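 The binding signal is a Z-score computed within each array and averaged over linkers. Arrays of the same protein sequence at different concentrations or buffers were also averaged together. Data originate from 3228 arrays in the Consortium for Functional Glycomics database, kept only where the protein sequence was available.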

[2] = target: Fuc(a1-2)Gal(b1-3)[Fuc(a1-4)]GlcNAc
In short: as §1

[3] = target: Fuc(a1-2)Gal(b1-3)[Fuc(a1-4)]GlcNAc(b1-2)Man(a1-3)[Fuc(a1-2)Gal(b1-3)[Fuc(a1-4)]GlcNAc(b1-2)Man(a1-6)]Man(b1-4)GlcNAc(b1-4)[Fuc(a1-6)]GlcNAc(b1-4)[Fuc(a1-6)]GlcNAc
In short: as §1

[4] = target: Fuc(a1-2)Gal(b1-4)GlcNAc(b1-3)[Fuc(a1-3)[Gal(b1-4)]GlcNAc(b1-6)]Gal(b1-4)Glc
In short: as §1

[5] = target: Fuc(a1-2)Gal(b1-4)[Fuc(a1-3)]GlcNAc(b1-3)Gal(b1-4)[Fuc(a1-3)]GlcNAc(b1-3)Gal(b1-4)[Fuc(a1-3)]GlcNAc
In short: as §1

[6] = target: Fuc(a1-2)[Gal(a1-3)]Gal(b1-4)GlcNAc(b1-3)GalNAc
In short: as §1

[7] = target: Fuc(a1-3)[Gal(b1-4)]GlcNAc(b1-2)Man(a1-3)[Fuc(a1-3)[Gal(b1-4)]GlcNAc(b1-2)Man(a1-6)]Man(b1-4)GlcNAc(b1-4)GlcNAc
In short: as §1

[8] = target: Gal(a1-3)Gal(b1-3)GlcNAc(b1-2)Man
In short: as §1

[9] = target: Gal(a1-3)Gal(b1-3)GlcNAc(b1-6)GalNAc
In short: as §1

[10] = target: Gal(a1-3)Gal(b1-4)GlcNAc(b1-6)GalNAc
In short: as §1

[11] = target: Gal(b1-4)GlcNAc
In short: as §1

[12] = target: Gal(b1-4)GlcNAc(b1-2)[Gal(b1-4)GlcNAc(b1-4)]Man(a1-3)[GlcNAc(b1-4)][Gal(b1-4)GlcNAc(b1-2)[Gal(b1-4)GlcNAc(b1-6)]Man(a1-6)]Man(b1-4)GlcNAc(b1-4)GlcNAc
In short: as §1

[13] = target: Gal(b1-4)GlcNAc(b1-2)[Gal(b1-4)GlcNAc(b1-6)]Man(a1-6)[GlcNAc(b1-4)][Gal(b1-4)GlcNAc(b1-2)Man(a1-3)]Man(b1-4)GlcNAc(b1-4)GlcNAc
In short: as §1

[14] = target: Gal(b1-4)GlcNAc(b1-3)Gal(b1-4)GlcNAc(b1-3)Gal(b1-4)GlcNAc(b1-3)Gal(b1-4)GlcNAc(b1-2)Man(a1-3)[Gal(b1-4)GlcNAc(b1-3)Gal(b1-4)GlcNAc(b1-3)Gal(b1-4)GlcNAc(b1-3)Gal(b1-4)GlcNAc(b1-2)Man(a1-6)]Man(b1-4)GlcNAc(b1-4)[Fuc(a1-6)]GlcNAc
In short: as §1

[15] = target: Gal(b1-4)GlcNAc(b1-3)Gal(b1-4)GlcNAc(b1-3)Gal(b1-4)GlcNAc(b1-3)Gal(b1-4)GlcNAc(b1-3)Gal(b1-4)GlcNAc(b1-2)Man(a1-3)[Gal(b1-4)GlcNAc(b1-3)Gal(b1-4)GlcNAc(b1-3)Gal(b1-4)GlcNAc(b1-3)Gal(b1-4)GlcNAc(b1-3)Gal(b1-4)GlcNAc(b1-2)Man(a1-6)]Man(b1-4)GlcNAc(b1-4)[Fuc(a1-6)]GlcNAc
In short: as §1

[16] = target: Gal(b1-4)GlcNAc(b1-3)GalNAc
In short: as §1

[17] = target: Gal(b1-4)GlcNAc(b1-6)[Gal(b1-3)]GalNAc
In short: as §1

[18] = target: Gal3S(b1-4)Glc
In short: as §1

[19] = target: Gal6S(b1-4)Glc6S
In short: as §1

[20] = target: GalNAc(b1-4)GlcNAc6S
In short: as §1

[21] = target: GlcA(b1-6)Gal
In short: as §1

[22] = target: GlcNAc(a1-4)Gal(b1-4)GlcNAc(b1-3)Gal(b1-4)Glc
In short: as §1

[23] = target: GlcNAc(a1-4)Gal(b1-4)GlcNAc(b1-3)Gal(b1-4)GlcNAc(b1-3)Gal(b1-4)GlcNAc
In short: as §1

[24] = target: GlcNAc(b1-3)Gal(b1-4)GlcNAc(b1-2)[GlcNAc(b1-3)Gal(b1-4)GlcNAc(b1-6)]Man(a1-6)[GlcNAc(b1-3)Gal(b1-4)GlcNAc(b1-2)Man(a1-3)]Man(b1-4)GlcNAc(b1-4)GlcNAc
In short: as §1

[25] = target: GlcNAc(b1-3)Gal(b1-4)GlcNAc(b1-3)Gal(b1-4)GlcNAc(b1-3)Gal(b1-4)GlcNAc(b1-2)[GlcNAc(b1-3)Gal(b1-4)GlcNAc(b1-3)Gal(b1-4)GlcNAc(b1-3)Gal(b1-4)GlcNAc(b1-6)]Man(a1-6)[GlcNAc(b1-3)Gal(b1-4)GlcNAc(b1-3)Gal(b1-4)GlcNAc(b1-3)Gal(b1-4)GlcNAc(b1-2)Man(a1-3)]Man(b1-4)GlcNAc(b1-4)[Fuc(a1-6)]GlcNAc
In short: as §1

[26] = target: GlcNAc(b1-3)Gal(b1-4)GlcNAc(b1-3)Gal(b1-4)GlcNAc(b1-3)Gal(b1-4)GlcNAc(b1-3)Gal(b1-4)GlcNAc(b1-2)Man(a1-3)[GlcNAc(b1-3)Gal(b1-4)GlcNAc(b1-3)Gal(b1-4)GlcNAc(b1-3)Gal(b1-4)GlcNAc(b1-3)Gal(b1-4)GlcNAc(b1-2)Man(a1-6)]Man(b1-4)GlcNAc(b1-4)GlcNAc
In short: as §1

[27] = target: GlcNAc(b1-3)[GlcNAc(b1-6)]Gal(b1-4)GlcNAc
In short: as §1

[28] = target: GlcNAc(b1-4)Gal(b1-4)GlcNAc
In short: as §1

[29] = target: Man(a1-2)Man(a1-3)[Man(a1-2)Man(a1-6)]Man
In short: as §1

[30] = target: Man(a1-2)Man(a1-3)[Man(a1-2)Man(a1-6)]Man(a1-6)[Man(a1-2)Man(a1-2)Man(a1-3)]Man
In short: as §1

B1: Pwp2 (Candida glabrata) (protein)
chain: MGSSHHHHHHSSGLVPRGSHMASKNPVELNNVCTFPNDYGRIPGFTVLVGRLGLLISASDYKELLRYPGAFLIATQDTMTTSPNFELTGFPFFTGLYGLTVFPLDLLVELRGYFVPPNSGQYTFTLSDSDDAAIIFLGNPSAFPCGDLQNWPKPSEEDITVTDHLFPSRTLYLIEGVAYPMRIAYYNGIGAGRLNAAFIDPSGTRHTNWEGYIWQYDPCSTCTYS
[1]
  glycan array binding signal (z-score): -0.594
[2]
  glycan array binding signal (z-score): -0.451
[3]
  glycan array binding signal (z-score): 6.32
[4]
  glycan array binding signal (z-score): 0.384
[5]
  glycan array binding signal (z-score): -0.086
[6]
  glycan array binding signal (z-score): -0.603
[7]
  glycan array binding signal (z-score): 2.54
[8]
  glycan array binding signal (z-score): -0.046
[9]
  glycan array binding signal (z-score): -0.526
[10]
  glycan array binding signal (z-score): -0.281
[11]
  glycan array binding signal (z-score): -0.286
[12]
  glycan array binding signal (z-score): -0.248
[13]
  glycan array binding signal (z-score): -0.569
[14]
  glycan array binding signal (z-score): 3.91
[15]
  glycan array binding signal (z-score): 1.62
[16]
  glycan array binding signal (z-score): -0.473
[17]
  glycan array binding signal (z-score): 1.6
[18]
  glycan array binding signal (z-score): -0.429
[19]
  glycan array binding signal (z-score): -0.419
[20]
  glycan array binding signal (z-score): -0.448
[21]
  glycan array binding signal (z-score): -0.235
[22]
  glycan array binding signal (z-score): -0.466
[23]
  glycan array binding signal (z-score): -0.42
[24]
  glycan array binding signal (z-score): 4.24
[25]
  glycan array binding signal (z-score): 5.45
[26]
  glycan array binding signal (z-score): -0.549
[27]
  glycan array binding signal (z-score): -0.141
[28]
  glycan array binding signal (z-score): -0.446
[29]
  glycan array binding signal (z-score): -0.477
[30]
  glycan array binding signal (z-score): -0.722
